Results as given in PubChem BioAssay (NCATS).
Active and inactive are the calls of the source. Entries that show only a call come without a potency. Calls come from the whole dose curve; as a rule, active = well fitted inhibition curve with a large enough effect; inconclusive = small, poorly fitted or top-dose-only effect; inactive = no such curve, though single readings can be large or run the other way.

These molecules were tested against Pyruvate kinase (Leishmania mexicana) (UniProt Q27686) (assay: qHTS Validation Assay for Inhibitors of Leishmania Mexicana Pyruvate Kinase (AID 945)). Conditions: purified L. mexicana pyruvate kinase, enzyme activity, E451W mutant enzyme; series mostly up to 57.5 µM.
Chain of Pyruvate kinase (Leishmania mexicana) (Q27686 2-499 E452W): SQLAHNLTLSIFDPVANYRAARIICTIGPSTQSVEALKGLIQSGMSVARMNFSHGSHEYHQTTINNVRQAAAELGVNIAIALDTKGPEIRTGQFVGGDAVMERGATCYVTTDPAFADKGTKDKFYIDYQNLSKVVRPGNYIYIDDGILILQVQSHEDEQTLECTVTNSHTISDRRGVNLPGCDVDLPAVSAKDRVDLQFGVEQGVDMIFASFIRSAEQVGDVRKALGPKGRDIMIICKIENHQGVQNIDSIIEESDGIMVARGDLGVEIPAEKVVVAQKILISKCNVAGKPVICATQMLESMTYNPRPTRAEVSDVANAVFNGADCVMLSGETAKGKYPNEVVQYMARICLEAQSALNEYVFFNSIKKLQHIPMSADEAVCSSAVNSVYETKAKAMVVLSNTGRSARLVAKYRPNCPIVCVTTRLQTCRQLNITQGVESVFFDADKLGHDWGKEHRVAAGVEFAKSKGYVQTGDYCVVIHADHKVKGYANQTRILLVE
Excerpt: NIH Molecular Libraries Screening Centers Network [MLSCN]
NIH Chemical Genomics Center [NCGC]
PI names: Malcom Walkinshaw, Hugh Morgan and Linda Gilmore
University of Edinburgh, Edinburgh, UK
Species of Leishmania are responsible for a wide spectrum of diseases throughout the tropics and subtropics, ranging from self-healing ulcers to highly disfiguring lesions and serious, often lethal visceral diseases, such as kala-azar. In Leishmania spp. it has been shown that both sugar uptake and gluconeogenesis are necessary to synthesize sufficient hexose-phosphate required for the production of glycoconjugates and the intracellular polysaccharide mannan which are essential for both replication and virulence of the parasites. Therefore, most of the enzymes participating in glycolysis and gluconeogenesis are expected to be essential (Naderer et al., 2006). The assay described here targets pyruvate kinase from Leishmania mexicania (LmPYK) that was obtained as a highly purified preparation from the University of Edinburgh (E451W mutant was provided). A 1536 well assay protocol was set up and validated by screening the LOPAC library in triplicate as an eight point concentration-titration series using the qHTS platform developed at the NCGC.
NCGC Assay Protocol Summary:
Three uL of substrate mix (final concentrations, 50 mM imidazole pH 7.2, 50 mM KCl, 7 mM MgCl2, 0.5 mM PEP, 0.1 mM ADP, 0.01% Tween 20, 0.05% BSA) was dispensed into white solid medium binding Greiner 1536 well plates. 23 nL of compound were delivered by a pin tool and 1 uL of enzyme mix (final concentration, 0.2 nM LmPYK, 50 mM imidazole pH 7.2, 0.05% BSA) was added. Plates were covered with stainless steel gasket-lined lids and incubated at room temperature for 1 hour. Two uL of detection and kinase stop mix (PKLight, Lonza) was added, and luminescence read by a ViewLux (Perkin Elmer) at 2 second exposure/plate using 2x binning. Controls on each plate were as follows: column 1, sixteen-point titration (1:2 dilutions) in duplicate the LmPK activator LOPAC-C8145 beginning at 57 uM final concentration; column 2, sixteen-point titration (1:2 dilutions) in duplicate activator LOPAC-S4063 beginning at 57 uM final concentration; column 3, column 4 DMSO only. Data were normalized to the neutral control (column 3).
Potency is the fitted concentration of half-maximal effect.

Question: For `CC1(C)NC(=O)N(c2ccc([N+](=O)[O-])c(C(F)(F)F)c2)C1=O`, which Potency is on record?
Answer: inactive

Question: `O=C(O)c1cccnc1Nc1cccc(C(F)(F)F)c1` was tested. Which Potency did it give?
Answer: inactive

Question: `Cc1cccc(C#Cc2ccccc2)n1` was tested. Which Potency did it give?
Answer: 15.8 µM (active)

Question: How did the Potency turn out when `Cc1c(OCC(F)(F)F)ccnc1CS(=O)c1nc2ccccc2[nH]1` (centres undefined) was run?
Answer: inactive

Question: Which Potency does the source give for `CC(C)c1ccc2c(c1)c(SC(C)(C)C)c(CC(C)(C)C(=O)O)n2Cc1ccc(Cl)cc1` here?
Answer: inactive

Question: For `Cc1cc(O)c2c(c1)C(=O)c1cc(O)cc(O)c1C2=O`, which Potency is on record?
Answer: inactive

Question: `O=C(CCc1ccc(O)cc1)c1c(O)cc(O)cc1O` was tested. Which Potency did it give?
Answer: inactive

Question: With `O=c1cc(N2CCOCC2)oc2c(-c3ccccc3)cccc12` as the molecule, how does the Potency read?
Answer: inactive

Question: How did the Potency turn out when `Oc1ccc(-c2nc(-c3ccc(F)cc3)c(-c3ccncc3)[nH]2)cc1` was run?
Answer: inactive

Question: How did the Potency turn out when `CC(=O)N1CCN(c2ccc(OC[C@H]3CO[C@](Cn4ccnc4)(c4ccc(Cl)cc4Cl)O3)cc2)CC1` was run?
Answer: inactive

Question: Which Potency does the source give for `O=c1c(O)c(-c2ccc(O)cc2O)oc2cc(O)cc(O)c12` here?
Answer: inactive

Question: `O=C1NC(=O)C(c2ccccc2[N+](=O)[O-])=C1Nc1ccc(O)c(Cl)c1` was tested. Which Potency did it give?
Answer: inactive

Question: Which Potency does the source give for `COc1ccc2cc([C@H](C)C(=O)O)ccc2c1` here?
Answer: inactive

Question: `Cc1nc2n(c(=O)c1CCN1CCC(c3noc4cc(F)ccc34)CC1)CCCC2` was tested. Which Potency did it give?
Answer: inactive

Question: For `Nc1nc(OCc2ccccc2)c2[nH]cnc2n1`, which Potency is on record?
Answer: inactive

Question: `O=C1c2ccccc2-c2n[nH]c3cccc1c23` was tested. Which Potency did it give?
Answer: inactive

Question: Which Potency does the source give for `NC(=NCc1ccccc1)NC(=O)c1nc(Cl)c(N)nc1N` here?
Answer: inactive

Question: Which Potency does the source give for `NCCCCNCCCN` here?
Answer: inactive

Question: How did the Potency turn out when `CC1(C)C(=O)N(CCN2CCC(C(=O)c3ccc(F)cc3)CC2)c2ccccc21` was run?
Answer: inactive

Question: How did the Potency turn out when `O=c1ccc2ccc(O)c(O)c2o1` was run?
Answer: inactive

Question: How did the Potency turn out when `C[C@H](Cc1ccc(O)c(O)c1)[C@@H](C)Cc1ccc(O)c(O)c1` was run?
Answer: inactive

Question: For `CNC[C@H](O)c1ccc(O)c(O)c1`, which Potency is on record?
Answer: inactive

Question: For `COc1ccccc1N1CCN(CCN(C(=O)C2CCCCC2)c2ccccn2)CC1`, which Potency is on record?
Answer: inactive

Question: `O=c1c(O)c(-c2cc(O)c(O)c(O)c2)oc2cc(O)cc(O)c12` was tested. Which Potency did it give?
Answer: inactive
